Screen size: about 320,000 compounds; about 2,100 (0.66%) were called active. Not shown: some 53% with an inconclusive outcome. The call rests on the fitted dose curve; in most records, active means well fitted inhibition curve with a large enough effect in the signal ratio, with a control signal flat (not every such curve was filed as active); inconclusive means small, poorly fitted or top-dose-only effect, or effect the other way, or a change in a side signal; inactive means flat fitted curve, though single readings scatter; the % refers to the signal ratio. The list comes from a sample in which actives are over-represented; it also holds similar structures and randomly drawn compounds.
Potency means the concentration at half of the fitted maximal effect.

The experiment is described as follows: qHTS Assay for Lipid Storage Modulators in Drosophila S3 Cells.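 On cell number change: cells counted by Cell Tracker Red CMTPX staining in the red channel.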 On lipid storage change, negative = inhibition: on the % scale 0 is the no-effect control and ±100 the full control effect. Conditions: BODIPY lipid droplet fluorescence, 18-24 h, cells fed with added oleic acid; cell number change: measured here: cell count max response; series mostly up to 46.1 µM; lipid storage change, negative = inhibition: at the top concentration. The gist of the method: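 Laser-scanning cytometry quantifies lipid droplet accumulation (500–530 nm total intensity; droplet/cell object ratio) in oleic acid-fed (400 uM added) Drosophila S3 cells treated with a concentration series. 20 uM Triacsin C defined 100% inhibition.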
For orientation: Quantitative high-throughput screening tests each substance at several concentrations.
Regarding `O=C(CN1C(=O)NC2(CCCCCC2)C1=O)NCc1cccs1`, the “lipid storage change, negative = inhibition” value is 1.88% (inactive) and the cell number change was -8.23%. Consider `COc1ccc(C(=O)/C=C/Nc2ccc(S(=O)(=O)Nc3nc(C)cc(C)n3)cc2)c(OC)c1`, for which the “lipid storage change, negative = inhibition” value was 0.417% (inactive) and the cell number change turned out to be 26.5%. Turning to `Cc1ccc(-c2csc(NC(=O)CN3CCC(C(N)=O)CC3)n2)cc1`, the outcome was inactive and the cell number change amounted to -18.5%. Consider `O=C1C2C(c3ccccc3)CC=CC2[C@H](c2ccc(C(F)(F)F)cc2)N1Cc1ccccc1` (some centres undefined), for which the Potency was 18.4 µM (active). Regarding `O=[N+]([O-])c1ccc(-c2ccc(/C=N/Nc3nc(N4CCCCC4)nc(N4CCCCC4)n3)o2)cc1`, the Potency was 5.17 µM (active) and the cell number change is 17%.

For the compound `CCN(CC(=O)Nc1cccc(S(=O)(=O)N2CCOCC2)c1)Cc1ccccc1`, the lipid storage change, negative = inhibition is -10.6% [at 0.0737 µM] (inactive). `Cc1ccc(S(=O)(=O)Nc2ccc3c(c2)nc(CCN2CCN(c4ccccn4)CC2)n3C)cc1`: the Potency was 16.4 µM (active) and the cell number change is 24.4%. On to `O=c1cc(N2CCc3ccccc3C2)[nH]c(=O)n1-c1ccc(Br)cc1`, for which the compound was classed as inactive. As to `CCOc1ccc(-n2cc(-c3ccccc3)c3c(SC(C)C(=O)OC)ncnc32)cc1` (centres undefined), the “lipid storage change, negative = inhibition” value was -15.9% (inactive) and the cell number change was found to be -20.7%.

Consider `COc1ccc(C)cc1NC(=O)C(=O)NCc1ccncc1`, for which the “lipid storage change, negative = inhibition” value is 5.47% (inactive) and the cell number change is 1.5%. In the case of `CN1C(=O)C(=C2CCCCCC2)SC1=S`, the “lipid storage change, negative = inhibition” value is 8.65% (inactive) and the cell number change is -2.61%. On to `COc1ccc(NC(=O)Nc2ccc(C(=O)N3CCOCC3)cc2)cc1OC`, for which the “lipid storage change, negative = inhibition” value was -17% (inactive) and the cell number change was -17.3%. `COc1ccc(OC)c(NC(=O)NCCc2cccc(Cl)c2)c1`: the “lipid storage change, negative = inhibition” value was 12.6% (inactive) and the cell number change is 4.18%. The corresponding values for `CC1CCN(Cc2cc(=O)oc3ccc4ccccc4c23)CC1` are 9.37% (inactive) and 16.9%. With `CC1(C)C2CCC(C2)C1(C)NC(=O)C[N+](C)(C)C` (centres undefined), the “lipid storage change, negative = inhibition” value is -8.8% (inactive) and the cell number change amounted to 7.74%.

As to `Cc1cc(Br)cc2c1NC(=O)C2(O)CC(=O)c1ccco1` (centres undefined), the cell number change is 3.68% and the lipid storage change, negative = inhibition was 9.35% [at 9.22 µM] (inactive). Take `CC(C)Nc1nc(NC(C)C)nc(Nn2cnnc2)n1`: the “lipid storage change, negative = inhibition” value was -11.9% (inactive) and the cell number change turned out to be -7.52%.

For `COC(=O)[C@H](CC(C)C)NC(=O)CCc1nnc(COc2ccccc2)o1`, the Potency was 18.4 µM (active) and the cell number change was -24.9%. As to `CC[C@H](C)[C@H](NC(N)=O)C(=O)Nc1ccc(S(=O)(=O)NC(C)C)cc1`, the “lipid storage change, negative = inhibition” value is -0.365% (inactive) and the cell number change was 3.97%. `Cc1ccc(-n2c(SCC(=O)O)nc3sc4c(c3c2=O)CCCC4)cc1`: the “lipid storage change, negative = inhibition” value was 6.87% (inactive) and the cell number change turned out to be 9.08%. In the case of `CCN(CC)CCNC(=O)c1cn(CC)c2cc(N3CCN(C(=O)c4ccco4)CC3)c(F)cc2c1=O`, the “lipid storage change, negative = inhibition” value is -9.28% (inactive) and the cell number change stood at 3.39%. On to `Cc1c(C(=O)N2CCCC2)sc(NC(=O)c2ccco2)c1C#N`, for which the “lipid storage change, negative = inhibition” value was -12.4% (inactive) and the cell number change worked out at -19.3%. For `CCOC(=O)Cn1c(=N)n(Cc2ccccc2F)c2ccccc21`, the Potency is 18.4 µM (active) and the cell number change was determined as -1.47%.

`CC(C)n1cnc2c(Nc3cccc(Cl)c3)nc(NCCCO)nc21`: the “lipid storage change, negative = inhibition” value is -22.1% (inactive) and the cell number change amounted to 1.01%. Consider `COc1ccc2c(c1)C(=O)N(c1ccc(C)cc1)C(=O)C2`, for which the “lipid storage change, negative = inhibition” value is -3.58% (inactive) and the cell number change was found to be 11.1%. Consider `CC12COC3(C(=O)Nc4ccccc4F)CC1CCC32C` (centres undefined), for which the “lipid storage change, negative = inhibition” value was 0.0813% (inactive) and the cell number change stood at -23.5%. Regarding `CC(C)CCn1c(=O)c2sccc2n2c(CCCC(=O)N3CCC(N4CCCCC4)CC3)nnc12`, the result was inactive.

As for `COc1cc(CNC2CCCCCCC2)c(Br)cc1OCCO`, the “lipid storage change, negative = inhibition” value was -10.5% (inactive) and the cell number change amounted to -14%. For `O=C(CN1C(=O)c2cccnc2Oc2ccc(Cl)cc21)Nc1ccccc1F`, the “lipid storage change, negative = inhibition” value was -6.56% (inactive) and the cell number change is -28%. For the compound `CCCOc1ccccc1C(=O)N(Cc1ccco1)C1CCS(=O)(=O)C1` (centres undefined), the “lipid storage change, negative = inhibition” value is -5.58% (inactive) and the cell number change is -17.8%.

Consider `Cc1ccccc1N1C(=O)C(Cl)=C(N2CCCCCC2)C1=O`, for which the compound was called inactive and the cell number change was -0.204%. For `Oc1ccc(/C=N/Nc2ccnc3cc(Cl)ccc23)c(O)c1`, the Potency was 29.1 µM (active) and the cell number change worked out at -19.7%. On to `O=C(O)COc1ccc2oc3c(c2c1)CCCC3`, for which the outcome was inactive and the cell number change stood at 21.3%. `CC(NC(=O)Cc1ccc(S(=O)(=O)N2CCOCC2)s1)c1ccc(Cl)c(Cl)c1` (centres undefined): the “lipid storage change, negative = inhibition” value is 4.21% (inactive) and the cell number change came out at -8.77%. Take `CCC(OC(=O)c1nsc(Cl)c1Cl)C(=O)NCc1cccs1` (centres undefined): the “lipid storage change, negative = inhibition” value was 6.89% (inactive) and the cell number change was 3.99%. Regarding `Cc1ccc2nc(-c3ccc4c(c3)NC(=O)CO4)cn2c1`, the “lipid storage change, negative = inhibition” value was 2.78% (inactive) and the cell number change was 4.69%. The corresponding values for `O=C(Nc1ncc(Cc2cccc(C(F)(F)F)c2)s1)C1CCCO1` (centres undefined) are -2.84% (inactive) and -4.39%.

As for `COc1ccc(N(C(=O)CNC(=O)c2cccs2)C(C(=O)NC2CCCC2)c2cccnc2)cc1` (centres undefined), the “lipid storage change, negative = inhibition” value is -7.37% (inactive) and the cell number change is 3.7%.

On to `Cc1ccc(C(=O)NCC(c2ccco2)N2CCCCC2)s1` (centres undefined), for which the “lipid storage change, negative = inhibition” value was 0.161% (inactive) and the cell number change worked out at 20.8%.

As for `O=C(CCCCC(=O)NCCCc1ccccc1)NCCCc1ccccc1`, the Potency is 20.6 µM (active) and the cell number change is -16.3%.

Turning to `CCN1C(=O)[C@H]2[C@@H](c3ccc(-c4ccc(OC)cc4)c(OC)c3)N3CCCC[C@@]3(C(=O)OC)[C@H]2C1=O`, the Potency is 5.8 µM (active) and the cell number change is -0.765%. Regarding `CN(C)S(=O)(=O)Nc1ccc(Br)cc1F`, the Potency was 23.1 µM (active) and the cell number change was -21.1%. On to `CCOC(=O)N1CCN(C2=C(NS(=O)(=O)c3ccc(C)cc3)C(=O)c3ccccc3C2=O)CC1`, for which the compound was classed as inactive and the cell number change is -13.9%. Turning to `Cc1cc(C)cc(C(=O)OCC(=O)N2CCCCCC2)c1`, the “lipid storage change, negative = inhibition” value is 0.176% (inactive) and the cell number change turned out to be -14.4%.

Values taken from PubChem BioAssay AID2685 (National Center for Advancing Translational Sciences (NCATS), 2010).
